# Source: PubChem
# An excerpt weighted towards active compounds, which were near 1.1% of everything screened.
# LDHA block: LDHA (human) enzyme inhibition; purified LDHA, NADH/diaphorase-resazurin fluorescence; hits give low values; activity change, % (values are at about 110 or 230 µM); P00338; 0.15% of 480,000 active; in the data active means activity change below about -30%; inconclusive means mostly about -25% to -30%;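 further: plate controls were DMSO wells for no effect and wells without enzyme for full effect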
#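 LDH5 2 nM; NADH 0.06 mM, pyruvate 0.2 mM; 200 mM Tris pH 7.4, EDTA, Tween-20; 5 min RT. Detection: diaphorase 0.133 mg/mL + resazurin 37 µM, fluorescence ex540/em590 at 0 and 20 min; normalized to enzyme-free and DMSO wells.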
# p53 reactivator: mutant p53 re-activation in reporter cells | H1299 p53-A138V BP100-luciferase reporter, luminescence, 24 h | Potency, µM (highest dose often 92.2 µM), for inactives: top-dose activity change, positive = activation, most hits filed as activators | 0.063% of 320,000 active; further: potency means the concentration at half of the fitted maximal effect; % of control where 0% means no effect; nearly all actives have a fitted effect of over 45% in size
#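 H1299 (p53-null), stable ts p53-A138V + BP100-Luc; 1000 cells/well, Opti-MEM/10% FBS; cpd 4 pt, 1:5; 24 h, 37 deg C, 5% CO2; detection reagent 10 min RT; luminescence.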
# RGS4 inh: blocks human RGS4-accelerated GTP hydrolysis. P49798. Transcreener GDP fluorescence polarization, RGS4-accelerated GTP hydrolysis. Potency, µM (top dose mostly 114 µM), for the others: top-dose activity change, negative = inhibition, hits mostly inhibitors. 0.039% of 390,000 active. AID 504845; further: potency means the concentration at half of the fitted maximal effect; on the % scale 0 is the no-effect control and ±100 the full control effect; nearly all actives have a fitted effect of over 75% in size
#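 MLSMR compounds (23 nl, pin-transferred) preincubated 10 min at room temperature with a 500nM (2x) first reagent, then RGS4 at 900nM (2x) plus Transcreener GDP mix added; fluorescence polarization (620/688 nm) read before and after 90 min at 30 °C.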
# PTHR1 agonist: PTHR1 (human) receptor agonism; 0.075% of 410,000 active; HEK293 GP2 PTHR1 cells, GloSensor cAMP luminescence, 1 h; Q03431; AID 743266; Potency, µM (titrated, usually from 115 µM), for inactives: at the highest dose activation, usual class: activators; further: potency means the concentration at half of the fitted maximal effect; nearly all actives have a fitted effect of over 55% in size
# Target sequence (Q03431 whole entry, looked up): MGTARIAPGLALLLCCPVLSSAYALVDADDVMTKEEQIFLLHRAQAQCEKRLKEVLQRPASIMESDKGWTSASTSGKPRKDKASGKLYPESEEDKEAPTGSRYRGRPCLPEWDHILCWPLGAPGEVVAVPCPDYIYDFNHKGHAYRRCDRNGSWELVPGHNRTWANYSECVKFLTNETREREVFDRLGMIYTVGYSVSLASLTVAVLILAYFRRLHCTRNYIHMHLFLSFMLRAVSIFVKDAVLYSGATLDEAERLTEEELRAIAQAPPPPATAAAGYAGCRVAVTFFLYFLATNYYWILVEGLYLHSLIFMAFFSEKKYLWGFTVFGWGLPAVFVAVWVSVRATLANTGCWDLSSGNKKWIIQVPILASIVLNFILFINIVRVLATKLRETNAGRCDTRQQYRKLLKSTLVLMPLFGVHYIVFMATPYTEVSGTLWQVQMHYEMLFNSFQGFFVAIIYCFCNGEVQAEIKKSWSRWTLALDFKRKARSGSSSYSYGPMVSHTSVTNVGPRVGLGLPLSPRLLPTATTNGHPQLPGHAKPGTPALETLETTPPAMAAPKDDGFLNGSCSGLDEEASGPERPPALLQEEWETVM
#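 HEK-293-derived GP2 cells expressing PTHR1 and a GloSensor cAMP reporter, 3,000/well, plated overnight, given luciferin plus IBMX (each 0.5 mM as added) for 1 h at 37 °C, then compound for 1 h at 37 °C. Luminescence was read after 15 min at room temperature.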
# BRCA1 expr up: increases BRCA1 expression | 1.1% of 380,000 active | MCF7-BRCA1-FFLuc reporter, luminescence, 48 h; response scale: scaled: vehicle 0%, 10 µM genistein 100% | AID 624202 | Potency, µM (titrated, usually from 46.1 µM), inactives show at the top dose activation, usual class: activators; further: potency means the concentration at half of the fitted maximal effect; nearly all actives have a fitted effect of over 80% in size
#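 MCF7-BRCA1-FFLuc, 2000 cells/well; 2 h attach, 37 °C/5% CO2; compound 48 h; luciferase substrate 15 min; luminescence end-point. Norm. to genistein 10 microM max activation and DMSO; concentration-response curves fitted.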
# * marks the source's active call; other numbers are inactive results; i = inactive; ? = inconclusive; / = no result shown; [ ] = remark or other dose. Unless noted, the call rests on the fitted dose curve; in most records, active means well fitted curve in the direction sought with a large enough effect; inconclusive means small, poorly fitted or top-dose-only effect, or another doubt; inactive means no such curve, though single readings can be large; an effect the other way counts as inactive or inconclusive.
SMILES,LDHA block,p53 reactivator,RGS4 inh,PTHR1 agonist,BRCA1 expr up
Cc1ccc(NC(=O)c2c[nH]c3ccccc23)cc1I,0,/,/,/,/
Fc1ccc(NC(=S)NC2CCCCCC2)cc1,5,/,/,/,/
C[S+](C)CC(=O)c1ccc2ccccc2c1,1,/,/,/,-2%
Cc1ccc(C(CNC(=O)c2ccc(NC(=O)OC(C)(C)C)cc2)N2CCOCC2)o1 (configuration not stated),-34*,/,/,/,/
O=C(CCc1ccccc1)c1ccc2c(c1)OCCCO2,2,?,9%,-92%[57.5 µM],3.5µM*
COc1ccc(NC(=O)CN2CCCCC2)c([N+](=O)[O-])c1,3,15%,-10%,i,10µM*
Brc1ccccc1OCCCOc1cccc2cccnc12,-1,/,0%,-35%,8.9µM*
Cc1nc(Nc2cccc(C(F)(F)F)c2)sc1C(=O)N(C)C,0,/,/,/,/
N/C(=N\OC(=O)C1CCCCC1)c1ccccn1,-7,?,4%,-23%[57.5 µM],11µM*
Cc1ccc(OCC(=O)N2CCc3ccccc3C2)c(C)c1,-11,-2%,15%,-27%,2%
O=C(Oc1cccc(Nc2ncnc3ccccc23)c1)c1ccccc1Cl,-4,27%,15%,-29%,-24%
CCCC(=O)N(CCN1CCOCC1)c1nc2cc(C)c(C)cc2s1,-1,26%,-2%,-4%,4µM*
Cc1ccc(-c2noc(C3CCCN(C(=O)c4ccccc4)C3)n2)o1 (configuration not stated),1,?,-9%,-7%[57.5 µM],10µM*
CCOC(=O)c1noc2ncn(CC(=O)Nc3cc(C)c(Cl)cc3OC)c(=O)c12,-6,/,/,/,/
CC(=O)C1=C(C)CC2C3CC=C4CC(O)CCC4(C)C3CCC12C (configuration not stated),4,/,/,/,/
Cc1ccc(C(=O)/C=C/c2ccc(F)cc2)o1,0,45µM*,-7%,-46%,5%
O=C1C2C3c4ccccc4C(c4ccccc43)C2C(=O)N1c1nc(-c2ccccc2)cs1 (configuration not stated),-4,1%,30%,i,0%
C/C(=N\NC(=O)c1sccc1C)c1cccnc1,0,?,-17%,-10%,2.8µM*
N#C/C(=C/c1ccc(F)cc1)C(N)=S,-5,-4%,-53%,-4%,24%
O=C(Nc1nc(-c2ccccc2)cs1)NC1CCCCC1,1,?,-12%,-40%,21%
CC(=O)Nc1cccc(OCC(=O)Nc2sccc2C(N)=O)c1,-12,3%,-6%,-18%,4µM*
Clc1cccc(CSc2nc3ccncc3[nH]2)c1,-1,?,13%,-13%,8.9µM*
COc1cccc(C(CNC(=O)C2CCN(S(=O)(=O)c3ccc(C)c(C)c3)CC2)N(C)C)c1 (configuration not stated),-2,/,/,/,/
CC(C)N1CCc2c(C#N)c(NCc3ccco3)n3cnnc3c2C1,8,/,/,/,/
O=c1oc2cc(Cl)ccc2n1CSc1nc2ccccc2s1,-11,?,-11%,-2%[57.5 µM],7.9µM*
SMILES,LDHA block,p53 reactivator,RGS4 inh,PTHR1 agonist,BRCA1 expr up
O=C(/C=C/c1c(F)cccc1Cl)N1CCOCC1,2,16%,-5%,-4%,10µM*
CN(C)/C=N/C(=S)Nc1ccc(Cl)cc1Cl,0,1%,-44%,-13%,5µM*
Cc1ccc(-n2c(C)nn(CCOc3ccccc3)c2=O)cc1,-4,-1%,1%,-9%,6.3µM*
COC(=O)c1ccc(COC(=O)CCS(=O)(=O)c2ccc(F)cc2)cc1,-1,/,/,/,/
O=[N+]([O-])c1cccc(-c2nc3ccc([N+](=O)[O-])cc3[nH]2)c1,2,21%,-100%[56.9 µM],-47%,5µM*
CCOc1ccc(Oc2ccc(NC(=O)c3nn(C)c(=O)c4ccccc34)cc2)cc1,10,/,/,/,/
Cc1ccccc1CNC(=O)Cc1ccccc1[N+](=O)[O-],-6,?,20%,-29%,14µM*
CCSc1nnc(NC(=O)c2cc(C)oc2C)s1,-6,?,8%,-26%[57.5 µM],?
